Data: PubChem BioAssay AID651692 (Broad Institute, 2012)
Potency and affinity values are given separately. Values without a mark were called inactive.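 The calls were made as follows: active = fitted half-maximal concentration for loss of cell signal no higher than twice the top valid tested concentration; inconclusive = flat curve at 30 to 70% inhibition, or poor fit; inactive = flat within 30%, signal rise, or potency above limit.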

Test: cytotoxicity toward MDA-MB-231 breast cancer cells – cell-based, CellTiter-Glo luminescence, cherry-pick, cytotoxicity control for RAD54 inhibitor project, dose response (AID 651692);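 also: 0% = median of sample compound wells and -100% = staurosporine control wells; more negative values mean stronger loss of viable cell signal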
Conditions: MDA-MB-231 viability, 24 h; series mostly up to 26 µM; activity change, negative = growth inhibition: at the top concentration

| SMILES | activity change, negative = growth inhibition [%] |
| --- | --- |
| CN1CCN(c2ccc(CNC(=O)C3Cc4c(-c5ccc(Cl)cc5)ccnc4O3)cc2)CC1 (centres undefined) | 5.92 |
| CCCCN(CC)CCCNC(=O)c1cc2c(=O)n(C)c3ccccc3c2n1C | -6.97 |
| O=C(Nc1cccc(Br)c1)c1cc(S(=O)(=O)N2CCOCC2)cs1 | 7.46 |
| CN(C)CCNC(=O)c1c(NC(=O)c2ccccc2)sc2c1CCCC2 | 0.703 |
| CCN1CCN(c2cc(C)c3cc(NC(=S)N4CCCC(C)C4)ccc3n2)CC1 (centres undefined) | -10.6 |
| CCN1CCN(CCCNC(=O)c2cc3c(=O)[nH]c4ccccc4c3s2)CC1 | -5.85 |
| Cc1c(Cl)ccc(S(=O)(=O)NCCCn2ccnc2)c1Cl | -1.72 |
| CN(C)CCNc1cc(-c2ccncc2)nc2ccccc12 | 13.6 |
| Oc1cccc(Nc2c3ccccc3nc3ccccc23)c1 | -0.751 |
| CCCCN(CC)CCNC(=O)c1cc2c(=O)n(C)c3ccccc3c2n1C | -11.7 |
| CCN1CCN(c2cc(C)c3cc(NC(=S)N4CCCCC4)ccc3n2)CC1 | -12.2 |
| COc1ccccc1Nc1c2ccccc2nc2ccccc12 | -3.7 |
| CCOC(=O)c1cnc2ccc(C)cc2c1NCCN1CCOCC1 | 6.54 |
| CCN(CC)CCNc1nc(SC)nc2sc3c(c12)CCN(C)C3 | -3.77 |
| CN1CCc2[nH]c3ccc(C(=O)NN)cc3c2C1 | -1.61 |
| CCn1c(=O)c2cc(C(=O)NCCN(C)C)sc2c2ccccc21 | -8.99 |
| COc1ccc(-c2cc(NC=O)c3ncc(-c4cccc(C(=O)NCCN(C)C)c4)n3c2)cn1 | -14 |
| CN1CCCC1CCNc1ccc2c(=O)c3ccccc3oc2c1 (centres undefined) | 6.49 |
| Cc1ccc(-c2nc(N3CCN(C)CC3)c3ccccc3n2)cc1 | -0.384 |
| Cn1c(NCCN2CCCC2)nc2cc(-c3ccccc3)sc2c1=O | -6.96 |

| SMILES | activity change, negative = growth inhibition [%] |
| --- | --- |
| C=CCc1ccccc1OCC(O)CN1CCN(CCN2C(=O)c3cccc4cccc(c34)C2=O)CC1 (centres undefined) | -13.7 |
| CCN1CCN(CCCNC(=O)c2cc3c(=O)oc4ccc(C)cc4c3s2)CC1 | 1.05 |
| CCN(CC)CCNC(=O)c1cc2c(=O)n(C)c3ccccc3c2n1C | -9.16 |
| Oc1ccc(Nc2nc(N3CCCC3)c3ccccc3n2)cc1 | -10.4 |
| COc1ccc2nc3cc(Cl)ccc3c(Nc3cc(CN4CCCC4)c(O)c(CN4CCCC4)c3)c2n1 | 11.3 |
| CCN(CC)CCN(C(=O)c1ccc2ncsc2c1)c1nc2cc3c(cc2s1)OCO3 | -2.56 |
| O=C(Nc1ccc(C2=NCCN2)cc1)c1ccc(C(=O)Nc2ccc(C3=NCCN3)cc2)c(Cl)c1 | 12.8 |
| COc1ccccc1NC(=O)Cn1nnc2sc3c(c2c1=O)CC(C)(C)OC3 | 3.04 |
| Cc1cc(C)n(-c2nc(NCCN(C)C)c3c4c(sc3n2)COC(C)(C)C4)n1 | -9 |
| COC(=O)Nc1nnc(COc2ccccc2)s1 | 1.91 |
| O=C(Nc1nnc(COc2ccc(F)cc2)s1)c1ccco1 | 8.23 |
| c1ccc(-c2nc(NCCCN3CCOCC3)c3ccccc3n2)cc1 | 4.75 |
| O=C(NCCCN1CCCC1)c1cc2c(Cl)nc3ccccc3c2s1 | -12.5 |
| O=C(CN1CCCC1)Nc1ccc(-c2nc3cc(NC(=O)CN4CCCC4)ccc3o2)cc1 | -7.28 |
| Cc1cc(C)c2c(c1)c1nnc(SCCN3CCCCC3)nc1n2C | -8.21 |
| COc1cc2c3c(cccc3c1)C(=O)N(CCN1CCCC1)C2=O | 16.7 |
| CN(C)CCNC(=O)c1cc2c(=O)n(C)c3ccccc3c2n1C | 6.67 |
| CCCCN(CC)CCCNC(=S)Nc1ccc2nc(N3CCN(C)CC3)cc(C)c2c1 | -1.01 |
| Cn1c2ccc(F)cc2c2ncn(CCCN(CCO)CCO)c(=O)c21 | 1.71 |
